From PubChem BioAssay (NCATS)
Results filed as inconclusive are left out. Entries that show only a call come without a potency. Calls of active or inactive are those of the source. Calls follow the shape of the dose curve; as a rule, active = well fitted inhibition curve with a large enough effect; inconclusive = small, poorly fitted or top-dose-only effect; inactive = no such curve, though single readings can be large or run the other way.

Test system: Zika virus NS2B-NS3 protease (linked construct)
Assay: Primary screen NINDS Rhodamine qHTS for Zika virus inhibitors (AID 1347160); also: nearly all actives have a fitted effect of over 55% in size
Details: purified NS2B-NS3 protease, Rhodamine110 substrate fluorescence; series mostly up to 57.1 µM
Procedure, shortened: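 Percent inhibition, normalized to uninhibited and enzyme-free controls, is fitted to a 4-parameter Hill equation. Fluorescence change comes from a 15-min cleavage of 1.5 microM bis-peptide Rhodamine110 substrate by 25 nM linked NS2B-NS3 at room temperature.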
Potency is read from the fitted curve at half-maximal effect.

SMILES | Potency | activity change, negative = inhibition
CC(C)[C@H]1CCC(CO)=C[C@@H]1/C=C(\CO)C(=O)O | inactive | –
C/C=C(\C)C(=O)O[C@@H]1CC2[C@@H](CC=C3C[C@@H](O[C@H]4C[C@H](OC)[C@H](O[C@H]5C[C@H](OC)[C@H](O[C@H]6C[C@H](OC)[C@H](O[C@H]7C[C@@H](OC)[C@H](O[C@@H]8O[C@H](CO)[C@@H](O)[C@H](O)[C@H]8O)[C@@H](C)O7)[C@@H](C)O6)[C@@H](C)O5)[C@@H](C)O4)CC[C@@]32C)[C@@]2(O)CC[C@H](C(C)=O)[C@@]12C (stereo not given in full) | – | 1.97% [at 10.7 µM] (inactive)
C[C@@H]1O[C@@H](O[C@H]2[C@H](OC(=O)[C@]34CCC(C)(C)C[C@H]3C3=CCC5[C@@]6(C)CC[C@H](O[C@@H]7O[C@H](CO[C@@H]8OC[C@H](O)[C@H](O)[C@H]8O)[C@@H](O)[C@H](O)[C@H]7O)C(C)(C)C6CC[C@@]5(C)[C@]3(C)C[C@H]4O)OC[C@@H](O)[C@@H]2O)[C@H](O)[C@H](O)[C@H]1O[C@@H]1OC[C@H](O)[C@H](O[C@@H]2OC[C@@H](O)[C@H](O)[C@H]2O)[C@H]1O (stereo not given in full) | – | -14.5% [at 10.7 µM] (inactive)
COc1cc(C2Oc3c(OC)cc(/C=C/C(=O)OC[C@H]4O[C@@H](OC(C)(C)C(=O)O)[C@H](O)[C@@H](O)[C@@H]4O)cc3C2CO)ccc1O (stereo not given in full) | inactive | –
C=C1CC2[C@]3(C)C(=C(O)C(=O)[C@@]2(C)[C@]2(C(=O)OC)C(=O)C(C)OC(=O)[C@@]12C)C(C)(C)C(=O)CC3O (stereo not given in full) | inactive | –
CCCCCCc1cccc(NC(=O)[C@H](N)CCP(=O)(O)O)c1 | inactive | –
COc1ccccc1CC(C(=O)O)N(C)C(=O)c1ccccc1 (stereo not given) | inactive | –
Cc1cc(O)cc(Oc2cc(C)c(C(=O)O)c(O)c2)c1 | 17.8 µM (active) | –
COc1ccc(C(OC2OC(CO)C(O)C(O)C2O)C(C)O)cc1 (stereo not given) | inactive | –
C[C@@H]1O[C@@H](O[C@H]2[C@H](OC(=O)C34CCC5(C)C(=CCC6C7(C)CC(O)C(O[C@@H]8O[C@H](C(=O)O)[C@@H](O)[C@H](O)[C@H]8O)C(C)(C(=O)O)C7CCC65C)C3CC(C)(C)CC4O)O[C@H](C)[C@@H](O)[C@@H]2O)[C@H](O)[C@@H](O[C@@H]2OC[C@](O)(CO)[C@H]2O[C@@H]2O[C@H](CO)[C@@H](O)[C@H](O)[C@H]2O)[C@H]1O (stereo not given in full) | – | -17.8% [at 10.7 µM] (inactive)
